# Reference: the supplement of paper PMC8728848
# The entries come from a sample that favours the strongest signals as a whole.
# Tests used:
# Experiment in all cases: glycan array binding signal (z-score within array); higher = stronger binding
# Details in all cases: glycan notation: IUPAC condensed, linker removed
# [1] = system: Neu5Ac(a2-3)Gal6S(b1-4)GlcNAc
# Method in brief: (§1)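 Negative Z-scores can be read as non-binding. The Z-score is calculated within each array and then averaged across arrays of one protein sequence at different concentrations or buffers and across linkers. Arrays, 3228 in all, were curated from the Consortium for Functional Glycomics database and kept only where the protein sequence was available.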
# [2] = system: Neu5Ac(a2-3)[GalNAc(b1-4)]Gal(b1-4)Glc
# Method in brief: as §1
# [3] = system: Neu5Ac(a2-3)[Neu5Ac(a2-6)]GalNAc
# Method in brief: as §1
# [4] = system: Neu5Ac(a2-6)Gal(b1-4)GlcNAc(b1-2)Man(a1-3)[GlcNAc(b1-2)Man(b1-4)GlcNAc(b1-2)Man(a1-6)]Man(b1-4)GlcNAc(b1-4)GlcNAc
# Method in brief: as §1
# [5] = system: Neu5Ac(a2-6)Gal(b1-4)GlcNAc(b1-3)Gal(b1-4)GlcNAc
# Method in brief: as §1
# [6] = system: Neu5Ac(a2-6)Gal(b1-4)GlcNAc(b1-3)GalNAc
# Method in brief: as §1
# [7] = system: Neu5Ac(a2-6)Gal(b1-4)GlcNAc(b1-2)Man(a1-6)Man(b1-4)GlcNAc(b1-4)GlcNAc
# Method in brief: as §1
# [8] = system: Neu5Ac(a2-6)Gal(b1-4)GlcNAc(b1-3)Gal(b1-4)GlcNAc(b1-3)Gal(b1-4)GlcNAc(b1-2)Man(a1-3)[Neu5Ac(a2-6)Gal(b1-4)GlcNAc(b1-3)Gal(b1-4)GlcNAc(b1-3)Gal(b1-4)GlcNAc(b1-2)Man(a1-6)]GalNAc
# Method in brief: as §1
# [9] = system: Neu5Ac(a2-6)Gal(b1-4)GlcNAc(b1-3)Gal(b1-4)GlcNAc(b1-6)[Gal(b1-3)]GalNAc
# Method in brief: as §1
# [10] = system: Neu5Ac(a2-3)Gal6S(b1-4)[Fuc(a1-3)]GlcNAc6S(b1-3)Gal(b1-4)Glc
# Method in brief: as §1
# [11] = system: Neu5Ac(a2-6)Gal(b1-4)GlcNAc(b1-2)Man(a1-3)[Neu5Ac(a2-6)Gal(b1-4)GlcNAc(b1-2)Man(a1-6)]Man(b1-4)GlcNAc(b1-4)GlcNAc
# Method in brief: as §1
# [12] = system: Neu5Ac(a2-6)Gal(b1-4)GlcNAc(b1-2)Man(a1-3)[Neu5Gc(a2-6)Gal(b1-4)GlcNAc(b1-2)Man(a1-6)]Man(b1-4)GlcNAc(b1-4)GlcNAc
# Method in brief: as §1
# [13] = system: Neu5Ac(a2-6)Gal(b1-4)GlcNAc(b1-2)[Neu5Ac(a2-3)Gal(b1-4)GlcNAc(b1-4)]Man(a1-3)[Neu5Ac(a2-3)Gal(b1-4)GlcNAc(b1-2)Man(a1-6)]Man(b1-4)GlcNAc(b1-4)GlcNAc
# Method in brief: as §1
# [14] = system: Neu5Ac(a2-3)GalNAc
# Method in brief: as §1
# [15] = system: Neu5Ac(a2-6)Gal(b1-4)GlcNAc(b1-2)Man(a1-6)[Gal(b1-4)GlcNAc(b1-2)Man(a1-3)]Man(b1-4)GlcNAc(b1-4)GlcNAc
# Method in brief: as §1
# [16] = system: Neu5Ac(a2-6)Gal(b1-4)GlcNAc(b1-3)Gal(b1-3)GlcNAc
# Method in brief: as §1
# [17] = system: Neu5Ac(a2-6)Gal(b1-4)GlcNAc(b1-2)Man(a1-3)[Neu5Ac(a2-6)Gal(b1-4)GlcNAc(b1-2)Man(a1-6)]Man(b1-4)GlcNAc(b1-4)[Fuc(a1-6)]GlcNAc
# Method in brief: as §1
# [18] = system: Neu5Ac(a2-6)Gal(b1-4)GlcNAc(b1-2)[Neu5Ac(a2-6)Gal(b1-4)GlcNAc(b1-6)]Man(a1-6)[Neu5Ac(a2-6)Gal(b1-4)GlcNAc(b1-2)Man(a1-3)][GlcNAc(b1-4)]Man(b1-4)GlcNAc(b1-4)GlcNAc
# Method in brief: as §1
# [19] = system: Neu5Ac(a2-6)Gal(b1-4)GlcNAc(b1-3)Gal(b1-4)[Fuc(a1-3)]GlcNAc(b1-3)Gal(b1-4)[Fuc(a1-3)]GlcNAc
# Method in brief: as §1
substance,measurement,setting,value
"SpGH101 (Streptococcus pneumoniae), Q8DR60",glycan array binding signal (z-score),[1],-0.178
same,glycan array binding signal (z-score),[2],-0.199
same,glycan array binding signal (z-score),[3],-0.195
same,glycan array binding signal (z-score),[4],0.015
same,glycan array binding signal (z-score),[5],-0.199
same,glycan array binding signal (z-score),[6],2.23
Epa22,glycan array binding signal (z-score),[1],-0.771
same,glycan array binding signal (z-score),[7],0.268
same,glycan array binding signal (z-score),[8],3.15
same,glycan array binding signal (z-score),[9],0.044
"MIC3-MAR1b (Eimeria tenella), B6VCV4",glycan array binding signal (z-score),[10],0.282
same,glycan array binding signal (z-score),[11],4.75
same,glycan array binding signal (z-score),[12],0.504
same,glycan array binding signal (z-score),[13],2.99
"BambL (Burhholderia ambifaria), Q0B4G1",glycan array binding signal (z-score),[14],-0.313
same,glycan array binding signal (z-score),[15],-0.317
LcI (Legionella pneumophila),glycan array binding signal (z-score),[3],-0.437
same,glycan array binding signal (z-score),[16],0.02
"MIC3-MAR5 (Eimeria tenella), B6VCV4",glycan array binding signal (z-score),[11],1.71
"Wza (Escherichia coli), P0A930",glycan array binding signal (z-score),[17],-0.578
AgI/IIC123-GFP (Streptococcus mutans),glycan array binding signal (z-score),[18],3.72
"SiiE (Salmonella typhimurium), A0A0H3NVH0",glycan array binding signal (z-score),[16],2.56
AgI/II Vhelical-GFP (Streptococcus mutans),glycan array binding signal (z-score),[8],1.12
same,glycan array binding signal (z-score),[19],1.26
